Laboratory results from PubChem BioAssay (NCI).
Several values for one entry are separate records, joined by “and”; a condition that tells them apart may be missing. Equal entries are not always repeated. This is part of a sample that, as a whole, favours compounds with a hit. Of some 83,000 tested, about 20% had one in any assay.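 Assay: single dose, 48 h. Readout: percent growth (0 = no net growth; negative = cell death). Active: <10.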 Activity calls are given as the source filed them.

Test system: HL-60(TB) leukemia
Test: NCI-60 one-dose screen, 48 h (100 = growth as untreated, 0 = no growth, -100 = all killed)
Details: 10 µM unless noted

Row | SMILES | growth
1 | O=C(CSc1nc2ccc([N+](=O)[O-])cc2[nH]1)Nc1ccc(F)cc1 | 71.6% (inactive)
2 | N#Cc1nc(-c2ccccc2)oc1S(=O)(=O)N1CCOCC1 | 5.5% (active)
3 | CCOC(=O)c1sc(Nc2ccc(Cl)cc2)nc1C | 27.2% (inactive)
4 | O=C1/C(=C/c2ccc(O)cc2)Cc2ccc(Cl)cc21 | 60.1% (inactive)
5 | COc1ccc(/C=C/c2nc(-c3n[nH]c(=O)n3-c3ccccc3)c3ccccc3n2)cc1 | 97.1% (inactive)
6 | CCOC(=O)CC[C@H](NC(=O)c1ccc(NC)c2ccccc12)C(=O)OCC | 105% (inactive)
7 | O=C(Nc1ccncc1)C(=O)c1cn(S(=O)(=O)c2ccc(Br)cc2)c2ccccc12 | 15.3% (inactive)
8 | COc1ccccc1Nc1nnc(-c2ccc(Cl)cc2)o1 | -9.62% (active)
9 | COc1cc(CNC(=O)CCCC/C=C/C(C)C)ccc1OCc1nnc(Nc2ccccc2F)o1 | 89.7% (inactive)
10 | COc1ccc(OC)c(Nc2nc(-c3c(C)nc4sccn34)cs2)c1 | 67.9% (inactive)
11 | CCN1C[C@@H](C)n2c(c(O)c3c(=O)n(Cc4ccc(F)c(Cl)c4)nc(C(=O)NC)c32)C1=O | 36.7% (inactive)
12 | O=C1C=CC(=O)N1c1ccc(N2C(=O)C=CC2=O)cc1 | -50.6% (active)
13 | Oc1ccc(CN(Cc2ccc(C(F)(F)F)cc2)Cc2ccc(O)c3ncccc23)c2cccnc12 | -11% (active)
14 | Cc1ccc(NC(=O)NC(=O)CSc2nc3ccccc3nc2C)cc1 | 67.9% (inactive)
15 | O=C(/C=C/c1cccc2ccccc12)c1ccc(NC(=O)c2ccccc2CN2C(=O)c3ccccc3C2=O)cc1 | 44% (inactive)
16 | COc1cnc2c(c1)C(=O)c1c-2n(CCCN2CCNCC2)c(=O)c2cc(F)ccc12 | -25% (active)
17 | Cc1nc2ncnc(Cl)c2[nH]1 | 75.4% (inactive)
18 | c1ccc(C2=NN[C@H](c3cn(-c4ccccc4)nc3-c3ccccc3)C2)cc1 | 112% (inactive)
19 | Cc1ccccc1/C=C1\CN(C(=O)OC(C)(C)C)C/C(=C\c2ccccc2C)C1=O | 40.6% (inactive)
20 | COc1ccc(C2c3sc4c(F)cccc4c3Oc3nc[nH]c(=O)c32)cc1 (centres undefined) | -44.6% (active)

Row | SMILES | growth
21 | O=C(OCc1ncc(-c2ccc(C(F)(F)F)cc2)c(NC2CCCCCC2)n1)c1c(F)c(F)c(F)c(F)c1F | 27.5% (inactive)
22 | CN(C)CCCC1(c2ccc(F)cc2)OCc2cc(-c3cccc4[nH]ccc34)ccc21 (centres undefined) | 31.6% (inactive)
23 | O=C1C(=O)c2ccccc2C(O)=C1CC=C(Cl)Cl | 31.3% (inactive) and 44.6% (inactive)
24 | COc1cc2cc(Oc3ccc(NC(=O)Nc4cccc(C(F)(F)F)c4)cc3)c(C)nc2cc1OCCN1CCOCC1 | 66.9% (inactive)
25 | COc1ccc(/C=C(/C#N)n2nnc3cccc(F)c32)cc1 | -9.75% (active)
26 | O=C1Nc2c(ccc(Cl)c2Cl)/C1=C/c1ccc(F)cc1 | 71.4% (inactive)
27 | C=C1C(=O)O[C@H]2[C@H]1CC/C(COC(=O)NCCc1ccc(OC)c(OC)c1)=C\CC[C@@]1(C)O[C@@H]21 | 30.7% (inactive)
28 | Cc1cccc(/C=C\C(=O)c2ccccc2)c1 | 98.8% (inactive) and 58.7% (inactive)
29 | O=C1c2ccccc2C(=O)c2c1oc1c2c(=O)[nH]c2ccccc21 | 2.26% (active)
30 | O=C(Nc1nc2ccccc2s1)c1ccc(F)cc1 | 111% (inactive)
31 | CN(C)c1ccc(/C=C(\C#N)c2ccccc2)cc1 | -9.62% (active) and 16% (inactive) and 9.8% (active)
32 | CCCCCCCCCCCCCCCCCCOc1cccc(CCOP(=O)(O)OCC[N+](C)(C)C)c1 | 73.4% (inactive)
33 | O=C(c1ccccc1)C1C(=O)N2C(=S)N(c3ccccc3)C(=O)C2C1c1ccc(Cl)cc1 (centres undefined) | 100% (inactive)
34 | CC#CC#Cc1cccc(=O)o1 | 18.1% (inactive)
35 | CC(=O)N1N=C(c2cccc(Nc3ccncc3)c2)CC1c1ccccc1 (centres undefined) | 78.9% (inactive)
36 | OB1OCc2cc(/C=C/c3cccc(C(F)(F)F)c3)ccc21 | -6.49% (active)
37 | C[C@H](CCC(=O)O)[C@H]1CC[C@H]2[C@@H]3CC[C@@H]4/C(=C\c5ccco5)C(=O)/C(=C\c5ccco5)C[C@]4(C)[C@H]3CC[C@]12C | 29.9% (inactive)
38 | CC(C)NCC(O)c1ccc(O)c(O)c1 (centres undefined) | 85.3% (inactive) and 82.1% (inactive) and 95.3% (inactive)
39 | COc1cc(-c2n/c(=C\c3c(O)[nH]c4ccc(Cl)cc34)cc3c2=Nc2ccccc2-3)ccc1F | 96.6% (inactive)
